This passage reports outcome and AC50 results from PubChem BioAssay (EPA / NIEHS).

The source made the active and inactive calls. How the source made its calls: active means hit-call score of the fitted dose curve at least 0.9, where 1 is the maximum; inactive means score below 0.9.

Usually AC50 stands for the midpoint of the concentration-response curve, whichever way the signal moves.

A short description of test [1]: APR_HepG2_CellCycleArrest_1hr: Apredica 1-hour HepG2 Assay for Cell Cycle Arrest (AID 2282666). The following applies: high-content imaging, actives raise or lower the signal. The gist of the method:
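Cell cycle arrest scored from nuclear DNA content (Hoechst 33342) using high-content imaging of fixed HepG2 cells after 1 h treatment across 0.39–200 uM, in duplicate. Gain or loss fitted relative to 0.5% DMSO.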

Test [2] in a line: APR_HepG2_CellLoss_1hr: Apredica 1-hour HepG2 Assay for Cell Loss (AID 2282668).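 Further: curves fitted both ways against DMSO so gain or loss of cells counts.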 The following applies: high-content imaging. The gist of the method: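 Cell number comes from high-content imaging of Hoechst-labelled nuclei in fixed HepG2 cells. Cells were exposed for 1 h to ten concentrations from 0.39 to 200 uM in 0.5% DMSO. Gain or loss was fitted against DMSO controls.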
A short description of test [3]: APR_HepG2_NuclearSize_1hr: Apredica 1-hour HepG2 Assay for Nuclear Size (AID 2282670). The conditions noted are these: high-content imaging, actives raise or lower the signal. The essentials: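 Nuclear size measured by high-content imaging of Hoechst 33342 nuclear stain after formaldehyde fixation; human HepG2 line exposed 1 hr to compounds at 0.39–200 uM in 0.5% DMSO, with bidirectional curve fitting relative to DMSO.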

Test [4] in a line: APR_HepG2_p53Act_1hr: Apredica 1-hour HepG2 Assay for p53 Activation (AID 2282671). The following applies: high-content imaging, actives raise or lower the signal. The essentials: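 After 1 h exposure (0.39–200 uM, 0.5% DMSO final, duplicates), fixed HepG2 cells were labelled with anti-p53 antibody plus Hoechst nuclear stain. Fluorescence quantified by automated 20x imaging; changes fitted in both directions against DMSO.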

Test [5] in a line: APR_HepG2_MitoticArrest_1hr: Apredica 1-hour HepG2 Assay for Mitotic Arrest (AID 2282672). The conditions noted are these: high-content imaging, actives raise or lower the signal. The essentials: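 Ten-point concentration series (0.39 to 200 uM, duplicates, 0.5% v/v DMSO) applied to human HepG2 liver cells for 1 hr. High-content imaging of phospho-histone H3 and Hoechst-stained nuclei after fixation and permeabilization; DMSO-normalised bidirectional fit.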

The nature of test [6]: APR_HepG2_MitoMass_1hr: Apredica 1-hour HepG2 Assay for Mitochondrial Mass (AID 2282674). The conditions noted are these: high-content imaging, actives raise or lower the signal. The gist of the method:
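Mitochondrial mass is taken from MitoTracker Red CMXRos (250 nM, 30 min, pre-fixation) fluorescence imaged at 20x in HepG2 cells. Exposure lasted 1 hr across ten concentrations, 0.39 to 200 uM, 0.5% DMSO; DMSO baseline, bidirectional fitting.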

Test [7] is described as follows: APR_HepG2_MitoMembPot_1hr: Apredica 1-hour HepG2 Assay for Mitochondrial Membrane Potential (AID 2282675). The following applies: imaging, actives raise or lower the signal. The gist of the method:
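Mitochondrial membrane potential read as MitoTracker Red CMXRos intensity by automated imaging of fixed HepG2 cells. Dye at 250 nM for 30 min pre-fixation; compounds 0.39 to 200 uM for 1 hour, duplicate wells, 0.5% DMSO.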

Test [8] is described as follows: APR_HepG2_P-H2AX_1hr: Apredica 1-hour HepG2 Assay for H2AX Phosphorylation (AID 2282673). The conditions noted are these: high-content imaging, actives raise or lower the signal. The gist of the method: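 Phospho-H2A.x immunofluorescence (1:200, FITC secondary) plus Hoechst nuclear stain, quantified by high-content imaging in HepG2 after 1 hr compound exposure. Ten concentrations, 0.39 to 200 uM, in duplicate with 0.5% DMSO; fit both directions against DMSO.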

On to `CC1(C)C(C=C(Cl)Cl)C1C(=O)OC(C#N)c1ccc(F)c(Oc2ccccc2)c1` (centres undefined), for which the result in test [1], in test [2], in test [3], in test [4], in test [5] and in test [6] was inactive. In addition, the compound was called inactive in test [7].
With `CCS(=O)(=O)c1cccnc1S(=O)(=O)NC(=O)Nc1nc(OC)cc(OC)n1`, the compound was called inactive in test [1], in test [2], in test [3], in test [4], in test [8] and in test [6]. In test [7], the result was inactive.
In the case of `OCCOc1ccccc1`, the call in test [1], in test [2], in test [3], in test [4], in test [6] and in test [7] was inactive.
In the case of `CCOc1nc(NC)nc(NC(=O)NS(=O)(=O)c2ccccc2C(=O)OC)n1`, the compound was classed as inactive in test [1], in test [2], in test [3], in test [4], in test [6] and in test [7].
Take `COC(=O)c1ccccc1CS(=O)(=O)NC(=O)Nc1nc(OC)cc(OC)n1`: the result in test [1], in test [2], in test [3], in test [4], in test [6] and in test [7] was inactive.
Take `O=S(=O)(O)C(F)(F)C(F)(F)C(F)(F)C(F)(F)C(F)(F)C(F)(F)C(F)(F)C(F)(F)F`: the compound was called inactive in test [1], in test [2], in test [3], in test [4], in test [8] and in test [6]. Further, the compound was classed as inactive in test [7].
As to `O=[N+]([O-])c1c(Cl)c(Cl)c(Cl)c(Cl)c1Cl`, the call in test [1], in test [2], in test [3], in test [4], in test [5] and in test [6] was inactive. In addition, the compound was called inactive in test [7].
`CCc1ccc(C(=O)NN(C(=O)c2cc(C)cc(C)c2)C(C)(C)C)cc1`: the compound was called inactive in test [1], in test [2], in test [3], in test [4], in test [6] and in test [7].
Take `CC[C@H](C)[C@H]1O[C@]2(C=C[C@@H]1C)C[C@@H]1C[C@@H](C/C=C(\C)[C@@H](O[C@H]3C[C@H](OC)[C@@H](O[C@H]4C[C@H](OC)[C@@H](O)[C@H](C)O4)[C@H](C)O3)[C@@H](C)/C=C/C=C3\CO[C@@H]4[C@H](O)C(C)=C[C@@H](C(=O)O1)[C@]34O)O2` (tested in a mixture with another compound): the result in test [1], in test [2], in test [3], in test [4] and in test [7] was inactive. Besides, the results for the AC50 in test [8] and in test [6] were 22.5 µM (active) and 26.8 µM (active), respectively.
On to `CC(C)(C)C(O)/C(=C\c1ccc(Cl)cc1Cl)n1cncn1` (centres undefined), for which the outcome in test [1], in test [2], in test [3], in test [4], in test [6] and in test [7] was inactive.
As to `ClC1C(Cl)C(Cl)C(Cl)C(Cl)C1Cl` (centres undefined), the result in test [1], in test [2], in test [3], in test [4], in test [6] and in test [7] was inactive.
For `CNC(=O)Oc1cccc(N=CN(C)C)c1`, the call in test [1], in test [2], in test [3], in test [4], in test [8] and in test [6] was inactive. The compound was classed as inactive in test [7].
On to `O=C1c2ccccc2C(=O)N1SC(Cl)(Cl)Cl`, for which the result in test [1], in test [2], in test [3], in test [4], in test [6] and in test [7] was inactive.
In the case of `O=C(Nc1ccccc1)Nc1cnns1`, the call in test [1], in test [2], in test [3], in test [4], in test [8] and in test [6] was inactive. Moreover, in test [7], the AC50 was 76.2 µM (active).
For `Cc1cc(C)nc(NC(=O)NS(=O)(=O)c2ccccc2C(=O)OC2COC2)n1`, the outcome in test [1], in test [2], in test [3], in test [4], in test [6] and in test [7] was inactive.
In the case of `O=C(O)CCCOc1ccc(Cl)cc1Cl`, the call in test [1], in test [2], in test [3], in test [4], in test [6] and in test [7] was inactive.
Regarding `COC(=O)c1ccccc1S(=O)(=O)NC(=O)Nc1nc(C)nc(OC)n1`, the result in test [1], in test [2], in test [3], in test [4], in test [5] and in test [6] was inactive. Also, the compound was classed as inactive in test [7].
Take `CC1(c2ccc(Oc3ccccc3)cc2)OC(=O)N(Nc2ccccc2)C1=O` (centres undefined): the result in test [1], in test [2], in test [3], in test [4], in test [6] and in test [7] was inactive.
As to `O=C(O)C(F)(F)C(F)(F)C(F)(F)C(F)(F)C(F)(F)C(F)(F)C(F)(F)F`, the result in test [1], in test [2], in test [3], in test [4], in test [5] and in test [6] was inactive. Moreover, in test [7], the result was inactive.
Turning to `Oc1ccc(Cl)cc1Cc1ccccc1`, the half-maximal activity concentration (AC50) was 114 µM (active) in test [1], 118 µM (active) in test [2] and 112 µM (active) in test [3]. The outcome in test [4], in test [5], in test [6] and in test [7] was inactive.
As to `Oc1cc(Cl)ccc1Oc1ccc(Cl)cc1Cl`, the AC50 in test [1] was 118 µM (active); in test [2], 114 µM (active); in test [3], 158 µM (active); in test [6] it was 170 µM (active). Besides, the compound was called inactive in test [4] and in test [7].
Regarding `CC(C)OC(=O)Nc1cccc(Cl)c1`, the outcome in test [1], in test [2], in test [3], in test [4], in test [6] and in test [7] was inactive.
Regarding `COC(=O)c1ccccc1S(=O)(=O)NC(=O)N(C)c1nc(C)nc(OC)n1`, the compound was classed as inactive in test [1], in test [2], in test [3], in test [4], in test [6] and in test [7].
On to `[2H]C1([2H])[n+]2ccccc2-c2cccc[n+]2C1([2H])[2H]`, for which the compound was called inactive in test [1], in test [2], in test [3], in test [4], in test [6] and in test [7].
For `CC(C)(C)C(O)C(Oc1ccc(Cl)cc1)n1cncn1` (centres undefined), the result in test [1], in test [2], in test [3], in test [4], in test [8] and in test [6] was inactive. For the same compound, in test [7], the compound was classed as inactive.
On to `COc1cc(OC)nc(NC(=O)NS(=O)(=O)c2cc(NC=O)ccc2C(=O)N(C)C)n1`, for which the result in test [1], in test [2], in test [3], in test [4], in test [6] and in test [7] was inactive.
Take `CC(C)N(C(=O)COc1nnc(C(F)(F)F)s1)c1ccc(F)cc1`: the outcome in test [1], in test [2], in test [3], in test [4], in test [6] and in test [7] was inactive.
Turning to `CN1CSC(=S)N(C)C1`, the compound was classed as inactive in test [1], in test [2], in test [3], in test [4], in test [6] and in test [7].
